Numbering of substitutions follows the chain as printed.

In PMC11006913 one finds binding signal data, which are given here for eight sequences.

What all share (experiment): PBM; 200 nM protein, PBS
What all share (conditions): dsDNA, one strand shown

For assay [1], the target named is HOXB9 (Homo sapiens, UniProt P17482 171-250, T197M).
Assay [2] deals with HOXC9 (Homo sapiens, UniProt P31274 178-260, K195R).
For assay [3], the target named is HOXB9 (Homo sapiens, UniProt P17482 171-250).
The target in assay [4] is HOXC9 (Homo sapiens, UniProt P31274 178-260).
Sequence of HOXC9 (Homo sapiens, UniProt P31274 178-260) (P31274 178-260): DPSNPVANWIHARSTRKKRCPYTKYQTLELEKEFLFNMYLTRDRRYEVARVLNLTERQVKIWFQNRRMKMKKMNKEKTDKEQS
Assay [5] has as its target HOXC9 (Homo sapiens, UniProt P31274 178-260, R193K).
For assay [6], the target named is HOXC10 (Homo sapiens, UniProt Q9NYD6 254-340, K271E).
Sequence of HOXC10 (Homo sapiens, UniProt Q9NYD6 254-340, K271E) (Q9NYD6 254-340 K271E): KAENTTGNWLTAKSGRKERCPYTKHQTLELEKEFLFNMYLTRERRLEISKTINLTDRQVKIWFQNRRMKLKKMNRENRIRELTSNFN
The target of assay [7] is HOXB9 (Homo sapiens, UniProt P17482 171-250, R186Q).
Sequence of HOXB9 (Homo sapiens, UniProt P17482 171-250, R186Q) (P17482 171-250 R186Q): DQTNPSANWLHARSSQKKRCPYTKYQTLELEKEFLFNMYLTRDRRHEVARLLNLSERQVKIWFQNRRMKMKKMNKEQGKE
Assay [8] deals with HOXC9 (Homo sapiens, UniProt P31274 178-260, R222W).
Sequence of HOXC9 (Homo sapiens, UniProt P31274 178-260, R222W) (P31274 178-260 R222W): as the sequence (P31274 178-260) above, with R45W counted along it
In assay [9] the target is HOXC10 (Homo sapiens, UniProt Q9NYD6 254-340).
Sequence of HOXC10 (Homo sapiens, UniProt Q9NYD6 254-340) (Q9NYD6 254-340): as the sequence (Q9NYD6 254-340 K271E) above, with E18K counted along it
For the next assay, the target named is ALX4 (Homo sapiens, UniProt Q9H161 200-286, Q225E).
Sequence of ALX4 (Q9H161 200-286 Q225E): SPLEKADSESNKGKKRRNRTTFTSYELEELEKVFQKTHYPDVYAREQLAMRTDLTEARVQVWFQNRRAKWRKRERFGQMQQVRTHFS
The target of assay [10] is HOXD13 (Homo sapiens, UniProt P35453 263-343, T313R).
Sequence of HOXD13 (Homo sapiens, UniProt P35453 263-343, T313R) (P35453 263-343 T313R): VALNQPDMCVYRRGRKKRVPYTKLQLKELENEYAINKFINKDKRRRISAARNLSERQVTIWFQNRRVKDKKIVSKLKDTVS
In assay [11] the target is HOXD13 (Homo sapiens, UniProt P35453 263-343).
Sequence of HOXD13 (Homo sapiens, UniProt P35453 263-343) (P35453 263-343): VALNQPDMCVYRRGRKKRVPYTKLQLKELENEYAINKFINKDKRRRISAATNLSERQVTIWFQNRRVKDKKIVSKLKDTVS
Assay [12] concerns the target HOXD13 (Homo sapiens, UniProt P35453 263-343, T313A).
Assay [13] has as its target T1, PAX4 (Homo sapiens, UniProt O43316 9-242, R200K).
T1 sequence: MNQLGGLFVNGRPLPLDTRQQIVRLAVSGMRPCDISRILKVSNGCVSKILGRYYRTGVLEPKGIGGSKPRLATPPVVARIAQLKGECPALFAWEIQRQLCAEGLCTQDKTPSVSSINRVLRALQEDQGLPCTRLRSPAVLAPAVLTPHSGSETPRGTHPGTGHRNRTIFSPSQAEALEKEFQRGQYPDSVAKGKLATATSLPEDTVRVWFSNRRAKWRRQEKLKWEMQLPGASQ

For assay [14], the target named is T2, PAX4 (Homo sapiens, UniProt O43316 9-242).
T2 sequence: T1 sequence with K192R

Assay [15] addresses T3, PAX4 (Homo sapiens, UniProt O43316 9-242, R200Q).
T3 sequence: T1 sequence with K192Q

The target in assay [16] is T4, PAX4 (Homo sapiens, UniProt O43316 9-242, F177V).
T4 sequence: T1 sequence with F169V, K192R

Assay [17] has as its target T5, PAX4 (Homo sapiens, UniProt O43316 9-242, F177Y).
T5 sequence: T1 sequence with F169Y, K192R

Assay [18] has as its target T6, PAX4 (Homo sapiens, UniProt O43316 9-242, R227W).
T6 sequence: T1 sequence with K192R, R219W

The target of another assay is HOXB6 (Homo sapiens, UniProt P17509 132-218, K202E).
Sequence of HOXB6 (P17509 132-218 K202E): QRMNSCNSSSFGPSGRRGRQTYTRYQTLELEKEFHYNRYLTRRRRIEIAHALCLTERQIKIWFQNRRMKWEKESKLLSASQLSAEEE
In assay [19] the target is ALX3 (Homo sapiens, UniProt O95076 139-225, N203Q).
Sequence of ALX3 (Homo sapiens, UniProt O95076 139-225, N203Q) (O95076 139-225 N203Q): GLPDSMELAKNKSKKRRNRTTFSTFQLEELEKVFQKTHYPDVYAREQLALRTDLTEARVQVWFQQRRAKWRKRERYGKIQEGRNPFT
The target of assay [20] is ALX3 (Homo sapiens, UniProt O95076 139-225).
Sequence of ALX3 (Homo sapiens, UniProt O95076 139-225) (O95076 139-225): as the sequence (O95076 139-225 N203Q) above, with Q65N counted along it
The target in assay [21] is ALX3 (Homo sapiens, UniProt O95076 139-225, L168Q).
Sequence of ALX3 (Homo sapiens, UniProt O95076 139-225, L168Q) (O95076 139-225 L168Q): as the sequence (O95076 139-225 N203Q) above, with L30Q, Q65N counted along it
The target in assay [22] is ALX3 (Homo sapiens, UniProt O95076 139-225, L168V).
Sequence of ALX3 (Homo sapiens, UniProt O95076 139-225, L168V) (O95076 139-225 L168V): as the sequence (O95076 139-225 N203Q) above, with L30V, Q65N counted along it
Assay [23] has as its target ALX3 (Homo sapiens, UniProt O95076 139-225, N203S).
Assay [24] addresses MSX2 (Homo sapiens, UniProt P35548 130-214, R199I).
For assay [25], the target named is MSX2 (Homo sapiens, UniProt P35548 130-214).
Sequence of MSX2 (Homo sapiens, UniProt P35548 130-214) (P35548 130-214): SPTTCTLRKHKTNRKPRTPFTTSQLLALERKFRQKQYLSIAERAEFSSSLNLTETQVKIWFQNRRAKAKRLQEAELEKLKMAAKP
Assay [26] deals with PROP1 (Homo sapiens, UniProt O75360 56-141).
Sequence of PROP1 (Homo sapiens, UniProt O75360 56-141) (O75360 56-141): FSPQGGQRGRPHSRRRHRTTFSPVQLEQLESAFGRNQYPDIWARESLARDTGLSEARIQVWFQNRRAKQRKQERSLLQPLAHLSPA
Assay [27] addresses PROP1 (Homo sapiens, UniProt O75360 56-141, R99H).
Assay [28] deals with PROP1 (Homo sapiens, UniProt O75360 56-141, F88S).
Sequence of PROP1 (Homo sapiens, UniProt O75360 56-141, F88S) (O75360 56-141 F88S): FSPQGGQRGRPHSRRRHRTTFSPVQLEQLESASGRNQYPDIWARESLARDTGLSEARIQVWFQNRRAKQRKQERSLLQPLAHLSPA
Assay [29] addresses MSX2 (Homo sapiens, UniProt P35548 130-214, F161Y).
The target of assay [30] is HOXA7 (Homo sapiens, UniProt P31268 116-202).
Sequence of HOXA7 (Homo sapiens, UniProt P31268 116-202) (P31268 116-202): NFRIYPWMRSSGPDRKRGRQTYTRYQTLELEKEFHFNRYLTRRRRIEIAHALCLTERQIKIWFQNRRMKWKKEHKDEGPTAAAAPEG
The target of assay [31] is HOXA7 (Homo sapiens, UniProt P31268 116-202, W177C).
Sequence of HOXA7 (Homo sapiens, UniProt P31268 116-202, W177C) (P31268 116-202 W177C): as the sequence (P31268 116-202) above, with W62C counted along it

Sequence of HOXB9 (Homo sapiens, UniProt P17482 171-250) (P17482 171-250): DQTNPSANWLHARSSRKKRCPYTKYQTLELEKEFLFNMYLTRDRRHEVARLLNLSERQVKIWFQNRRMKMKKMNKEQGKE
Sequence of HOXC9 (Homo sapiens, UniProt P31274 178-260, R193K) (P31274 178-260 R193K): as the sequence (P31274 178-260) above, with R16K counted along it
Sequence of HOXB9 (Homo sapiens, UniProt P17482 171-250, T197M) (P17482 171-250 T197M): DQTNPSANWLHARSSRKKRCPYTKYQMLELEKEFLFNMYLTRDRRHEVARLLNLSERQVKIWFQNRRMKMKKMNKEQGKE
Sequence of HOXD13 (Homo sapiens, UniProt P35453 263-343, T313A) (P35453 263-343 T313A): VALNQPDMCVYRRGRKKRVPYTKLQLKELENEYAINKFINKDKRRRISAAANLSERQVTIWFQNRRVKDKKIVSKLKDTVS
Sequence of HOXC9 (Homo sapiens, UniProt P31274 178-260, K195R) (P31274 178-260 K195R): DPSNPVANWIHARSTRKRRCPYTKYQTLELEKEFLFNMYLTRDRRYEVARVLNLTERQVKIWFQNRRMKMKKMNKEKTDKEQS
Sequence of PROP1 (Homo sapiens, UniProt O75360 56-141, R99H) (O75360 56-141 R99H): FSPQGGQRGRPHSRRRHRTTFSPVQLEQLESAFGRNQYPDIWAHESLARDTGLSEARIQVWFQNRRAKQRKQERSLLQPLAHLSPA
Sequence of MSX2 (Homo sapiens, UniProt P35548 130-214, F161Y) (P35548 130-214 F161Y): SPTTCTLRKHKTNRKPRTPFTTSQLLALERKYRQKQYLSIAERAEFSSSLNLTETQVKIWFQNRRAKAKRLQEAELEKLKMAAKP
Sequence of MSX2 (Homo sapiens, UniProt P35548 130-214, R199I) (P35548 130-214 R199I): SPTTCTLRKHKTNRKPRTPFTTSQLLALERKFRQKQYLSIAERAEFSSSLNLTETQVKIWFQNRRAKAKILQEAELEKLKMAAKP
Sequence of ALX3 (Homo sapiens, UniProt O95076 139-225, N203S) (O95076 139-225 N203S): as the sequence (O95076 139-225 N203Q) above, with Q65S counted along it

Take ACATTAAA: the binding signal in the assay with HOXB9 [1] is 9.92 upbm affinity estimate (log intensity, higher = more binding, comparable within an allelic series); with HOXC9 [2], 12.6 upbm affinity estimate (log intensity, higher = more binding, comparable within an allelic series); with HOXB9 [3], 12 upbm affinity estimate (log intensity, higher = more binding, comparable within an allelic series); with HOXC9 [4], 12.6 upbm affinity estimate (log intensity, higher = more binding, comparable within an allelic series); with HOXC9 [5], 12.6 upbm affinity estimate (log intensity, higher = more binding, comparable within an allelic series); in the assay with HOXC10 [6] it was 11.8 upbm affinity estimate (log intensity, higher = more binding, comparable within an allelic series). In addition, the binding signal with HOXB9 [7] is 11.7 upbm affinity estimate (log intensity, higher = more binding, comparable within an allelic series); with HOXC9 [8], 11 upbm affinity estimate (log intensity, higher = more binding, comparable within an allelic series).

Consider TCAATAAA, for which the binding signal with HOXB9 [1] was 9.75 upbm affinity estimate (log intensity, higher = more binding, comparable within an allelic series); with HOXC10 [9], 12.2 upbm affinity estimate (log intensity, higher = more binding, comparable within an allelic series); with ALX4 it was 11.2 upbm affinity estimate (log intensity, higher = more binding, comparable within an allelic series); with HOXB9 [3], 11.8 upbm affinity estimate (log intensity, higher = more binding, comparable within an allelic series); in the assay with HOXD13 [10], 11 upbm affinity estimate (log intensity, higher = more binding, comparable within an allelic series); with HOXD13 [11], 12 upbm affinity estimate (log intensity, higher = more binding, comparable within an allelic series). Further, the binding signal with HOXC10 [6] is 11.6 upbm affinity estimate (log intensity, higher = more binding, comparable within an allelic series); in the assay with HOXD13 [12], 11.7 upbm affinity estimate (log intensity, higher = more binding, comparable within an allelic series); with HOXB9 [7], 11.5 upbm affinity estimate (log intensity, higher = more binding, comparable within an allelic series); with HOXC9 [8], 11.3 upbm affinity estimate (log intensity, higher = more binding, comparable within an allelic series).

Turning to CCCGCGGC, the binding signal was 8.53 upbm affinity estimate (log intensity, higher = more binding, comparable within an allelic series) with HOXB9 [1]; 9.28 upbm affinity estimate (log intensity, higher = more binding, comparable within an allelic series) in the assay with PAX4 [13]; 9.32 upbm affinity estimate (log intensity, higher = more binding, comparable within an allelic series) in the assay with PAX4 [14]; 8.39 upbm affinity estimate (log intensity, higher = more binding, comparable within an allelic series) with HOXB9 [3]; 9.34 upbm affinity estimate (log intensity, higher = more binding, comparable within an allelic series) in the assay with PAX4 [15]; 9.09 upbm affinity estimate (log intensity, higher = more binding, comparable within an allelic series) with PAX4 [16]. Moreover, the binding signal in the assay with PAX4 [17] was 9.18 upbm affinity estimate (log intensity, higher = more binding, comparable within an allelic series); with HOXB9 [7] it was 8.48 upbm affinity estimate (log intensity, higher = more binding, comparable within an allelic series); with PAX4 [18], 9.24 upbm affinity estimate (log intensity, higher = more binding, comparable within an allelic series).

With AATATAAT, the binding signal with HOXB9 [1] was 9.96 upbm affinity estimate (log intensity, higher = more binding, comparable within an allelic series); with HOXB6, 10 upbm affinity estimate (log intensity, higher = more binding, comparable within an allelic series); with ALX3 [19] it was 8.52 upbm affinity estimate (log intensity, higher = more binding, comparable within an allelic series); with PAX4 [16], 10.7 upbm affinity estimate (log intensity, higher = more binding, comparable within an allelic series); with ALX3 [20] it was 11.4 upbm affinity estimate (log intensity, higher = more binding, comparable within an allelic series); with ALX3 [21], 9.35 upbm affinity estimate (log intensity, higher = more binding, comparable within an allelic series). Also, the binding signal with ALX3 [22] is 9.24 upbm affinity estimate (log intensity, higher = more binding, comparable within an allelic series); with ALX3 [23] it was 8.65 upbm affinity estimate (log intensity, higher = more binding, comparable within an allelic series).

Turning to GCTCTCCC, the binding signal was 8.34 upbm affinity estimate (log intensity, higher = more binding, comparable within an allelic series) in the assay with HOXB9 [1]; 9.21 upbm affinity estimate (log intensity, higher = more binding, comparable within an allelic series) with PAX4 [13]; 9.22 upbm affinity estimate (log intensity, higher = more binding, comparable within an allelic series) in the assay with PAX4 [14]; 8.35 upbm affinity estimate (log intensity, higher = more binding, comparable within an allelic series) with HOXB9 [3]; 9.54 upbm affinity estimate (log intensity, higher = more binding, comparable within an allelic series) in the assay with MSX2 [24]; 9.3 upbm affinity estimate (log intensity, higher = more binding, comparable within an allelic series) with PAX4 [15]. For the same sequence, the binding signal is 9.23 upbm affinity estimate (log intensity, higher = more binding, comparable within an allelic series) with PAX4 [16]; 9.45 upbm affinity estimate (log intensity, higher = more binding, comparable within an allelic series) in the assay with MSX2 [25]; 9.16 upbm affinity estimate (log intensity, higher = more binding, comparable within an allelic series) with PAX4 [17]; 6.88 upbm affinity estimate (log intensity, higher = more binding, comparable within an allelic series) in the assay with PROP1 [26]; 6.87 upbm affinity estimate (log intensity, higher = more binding, comparable within an allelic series) in the assay with PROP1 [27]; 8.35 upbm affinity estimate (log intensity, higher = more binding, comparable within an allelic series) in the assay with HOXB9 [7]. The binding signal is 6.53 upbm affinity estimate (log intensity, higher = more binding, comparable within an allelic series) with PROP1 [28]; 9.57 upbm affinity estimate (log intensity, higher = more binding, comparable within an allelic series) in the assay with MSX2 [29]; 9.27 upbm affinity estimate (log intensity, higher = more binding, comparable within an allelic series) with PAX4 [18].

Consider AATAATAA, for which the binding signal with HOXB9 [1] is 9.97 upbm affinity estimate (log intensity, higher = more binding, comparable within an allelic series); in the assay with HOXA7 [30], 10.8 upbm affinity estimate (log intensity, higher = more binding, comparable within an allelic series); with HOXB6, 10 upbm affinity estimate (log intensity, higher = more binding, comparable within an allelic series); in the assay with ALX3 [19] it was 8.58 upbm affinity estimate (log intensity, higher = more binding, comparable within an allelic series); with HOXC9 [8], 11.1 upbm affinity estimate (log intensity, higher = more binding, comparable within an allelic series); with HOXA7 [31] it was 8.85 upbm affinity estimate (log intensity, higher = more binding, comparable within an allelic series).

Consider ATAAAATA, for which the binding signal was 9.86 upbm affinity estimate (log intensity, higher = more binding, comparable within an allelic series) with HOXB9 [1]; 12.3 upbm affinity estimate (log intensity, higher = more binding, comparable within an allelic series) with HOXC10 [9]; 11.8 upbm affinity estimate (log intensity, higher = more binding, comparable within an allelic series) with HOXB9 [3]; 10.8 upbm affinity estimate (log intensity, higher = more binding, comparable within an allelic series) in the assay with HOXD13 [10]; 12.5 upbm affinity estimate (log intensity, higher = more binding, comparable within an allelic series) with HOXC9 [5]; 11.8 upbm affinity estimate (log intensity, higher = more binding, comparable within an allelic series) with HOXD13 [11]. In addition, the binding signal with HOXC10 [6] is 11.7 upbm affinity estimate (log intensity, higher = more binding, comparable within an allelic series); in the assay with HOXD13 [12], 11.6 upbm affinity estimate (log intensity, higher = more binding, comparable within an allelic series); with HOXB9 [7] it was 11.4 upbm affinity estimate (log intensity, higher = more binding, comparable within an allelic series); with HOXC9 [8], 11.3 upbm affinity estimate (log intensity, higher = more binding, comparable within an allelic series).

Consider GGTCCCGA, for which the binding signal with HOXB9 [1] was 8.6 upbm affinity estimate (log intensity, higher = more binding, comparable within an allelic series); with HOXC9 [2], 9.69 upbm affinity estimate (log intensity, higher = more binding, comparable within an allelic series); with HOXB9 [3] it was 8.47 upbm affinity estimate (log intensity, higher = more binding, comparable within an allelic series); with HOXC9 [4], 9.62 upbm affinity estimate (log intensity, higher = more binding, comparable within an allelic series); in the assay with HOXC9 [5] it was 9.59 upbm affinity estimate (log intensity, higher = more binding, comparable within an allelic series); with HOXB9 [7], 8.44 upbm affinity estimate (log intensity, higher = more binding, comparable within an allelic series). The binding signal with HOXC9 [8] was 9.74 upbm affinity estimate (log intensity, higher = more binding, comparable within an allelic series).
